Measurements from PubChem BioAssay AID463173 (ICCB-Longwood Screening Facility, Harvard Medical School, 2010).
Screen size: about 52,000 compounds; about 4,300 (8.3%) were called active. Many of the other results were omitted from the sample, so actives are more common in it than they were. A number with no mark means an inactive call. Cut-off read from the data, not from the text of the source: active = survival mostly below about 52% (no sharp cut-off); inactive = mostly above about 56%.

test system: DeltatarO mutant; assay: growth inhibition of S. aureus wild type versus tarO mutant, primary screen, teichoic acid synthesis inhibitors, RN4220, OD600 (AID 463173); conditions: OD600, 18 h, hits give low values, screened at 18.75 µg/mL (by protocol)

SMILES	survival
CCCCN(C)C(=O)C1CCC(Cn2c(=O)[nH]c3ccsc3c2=O)CC1 (centres undefined)	0% (active)
N#Cc1ccc(CSCC(=O)NN=C2CCCC2)cc1	65%
COc1ccccc1C(=O)Nc1ccc(NC(=O)c2cccs2)cc1	51%
Cc1ccc(CCNC(=O)CN(c2ccc(C(C)C)cc2)S(=O)(=O)c2c(C)nn(C)c2C)cc1	68%
CC(=O)c1ccc(NC(=O)c2cc3c(=O)oc4ccc(C)cc4c3s2)cc1	106%
O=C(c1ccccc1Cl)N1CCCC(c2nc3c(nnn3Cc3ccc(F)cc3F)c(=O)[nH]2)C1 (centres undefined)	56%
CCOc1cccc2cc(-c3nc(-c4ccccc4C)no3)c(=O)oc12	76%
COc1ccc(Nc2ncc(C(=O)Nc3ccc(F)cc3F)c3ccccc23)cc1	35% (active)
CCCC(=O)Nc1cccc(-c2nc3cc(C)c(C)cc3o2)c1C	57%
COc1ccc(CNS(=O)(=O)c2cc(Br)cc3c2N(C(C)=O)C(C)C3)cc1 (centres undefined)	131%
COc1ccc(C2C=C(c3ccccc3)Nc3nc(NC(=O)/C=C/c4ccccc4OC)nn32)cc1 (centres undefined)	52% (active)
CN(C)c1ccc(-c2cc(-c3ccccc3)c(C#N)c(N)n2)cc1	105%
CCc1ccccc1NC(=O)Cn1c(=O)n(Cc2ccc(OC)cc2)c(=O)c2oc3ccccc3c21	70%
CCc1ccc(NC(=O)Cn2c(=O)n(-c3cc(OC)c(OC)c(OC)c3)c(=O)c3ccccc32)cc1	72%
CCOc1ccccc1CNC(=O)C1CCN(C2=NS(=O)(=O)C(c3ccc(C)c(C)c3)=C2C)CC1	84%
COc1cccc(C(=O)Nc2ccc3nc(SCCOc4ccccc4)sc3c2)c1	75%
COc1ccc(CCNc2nc3c(-c4cccc(C(F)(F)F)c4)nnn3c3ccccc23)cc1OC	85%
CCOc1ccccc1Nc1sc(C(=O)c2ccc(Cl)cc2)c(N)c1C#N	94%
COc1ccccc1N1CCN(C(=O)Cn2cnc3onc(-c4ccc(F)cc4)c3c2=O)CC1	84%
CCCCc1c(C)nc2c(-c3ccc(OC)cc3)c(C)[nH]n2c1=O	7% (active)
Cc1ccc(NC(=O)Cn2cc(S(=O)(=O)c3ccc(C)cc3)c(=O)c3cc4c(cc32)OCO4)cc1	58%
COC(=O)c1c(NC(=O)CCCOc2ccc(C)cc2)sc2c1C(C(=O)OC)CC2 (centres undefined)	44%
COc1ccc(-c2onc(C)c2C)cc1S(=O)(=O)N1CCC(C)CC1	70%
Cc1nn(C(C)C(=O)Nc2ccccc2C(F)(F)F)c(=O)c2c1sc1ccccc12 (centres undefined)	107%
